In experiment [1] the target is Cellular tumor antigen p53 (Homo sapiens) (UniProt P04637). The experiment in a line: Primary qHTS for small molecule compounds that upregulate eGFP-tagged delta133p53alpha (in N-terminal) cells. (AID 2060322). Also: nearly all actives have a fitted effect of over 75% in size. Also: potency is read from the fitted curve at half-maximal effect.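 As to activation: 0% = DMSO vehicle and 100% = reference activator.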 The following applies: NCI-H358 eGFP-delta133p53alpha fluorescence, 24 h; activation: active compounds read high. In outline:
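NCI-H358 cells pre-induced 24 h with 10 ng/ml doxycycline to express N-terminal eGFP-delta133p53alpha, then dosed 24 h at 37C without doxycycline; fixed, Hoechst-stained, GFP intensity by laser scanning cytometry, normalized to DMSO (0%) and 57.5 uM 5-azacytidine (100%).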
(In general: In qHTS, concentration-response curves come from the screen itself.)

In experiment [2] the target is Aldehyde dehydrogenase, mitochondrial (Homo sapiens) (UniProt P05091). The experiment in a line: qHTS for Inhibitors of the Aldehyde Dehydrogenase Family (ALDH2) Primary screen (AID 2061308).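 Also: plate controls were vehicle for no effect and reference inhibitor for full effect; nearly all actives have a fitted effect of over 55% in size.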 The note with it: ALDH2 enzyme inhibition qHTS, 1536-well; series mostly up to 56 µM.
Experiment [3] addresses Retinaldehyde dehydrogenase 3 (Homo sapiens) (UniProt P47895). Nature of the experiment: qHTS for Inhibitors of the Aldehyde Dehydrogenase Family (ALDH1A3) Primary screen (AID 2061315).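 Also: plate controls were DMSO vehicle for no effect and reference inhibitor for full effect.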 The note with it: ALDH inhibition qHTS; series mostly up to 56 µM.

Structures are written as SMILES. Records with an inconclusive call do not appear. A number with no mark means an inactive call. Activity calls are given as the source filed them. Calls follow the shape of the dose curve; as a rule, active = well fitted curve in the direction sought with a large enough effect; inconclusive = small, poorly fitted or top-dose-only effect, or another doubt; inactive = no such curve, though single readings can be large; an effect the other way counts as inactive or inconclusive. Peptide text beside a SMILES is read from it.

Drawing on PubChem BioAssay (NCATS), this text covers activation and Potency for 24 compounds.

Cellular tumor antigen p53 (Homo sapiens), sequence (P04637 whole entry, looked up): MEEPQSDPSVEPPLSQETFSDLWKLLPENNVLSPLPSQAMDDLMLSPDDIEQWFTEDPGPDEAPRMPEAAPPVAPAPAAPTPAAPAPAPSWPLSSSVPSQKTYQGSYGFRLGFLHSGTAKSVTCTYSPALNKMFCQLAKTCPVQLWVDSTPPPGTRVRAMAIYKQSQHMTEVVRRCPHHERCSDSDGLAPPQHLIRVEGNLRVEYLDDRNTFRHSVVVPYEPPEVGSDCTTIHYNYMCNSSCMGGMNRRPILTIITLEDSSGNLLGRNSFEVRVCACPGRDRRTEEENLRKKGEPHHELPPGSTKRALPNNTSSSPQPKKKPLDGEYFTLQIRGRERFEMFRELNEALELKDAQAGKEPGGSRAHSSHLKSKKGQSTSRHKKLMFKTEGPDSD

As to `C=C(C)C1CCC2(C(=O)O)CCC3(C)C(CCC4C5(C)C(C=O)C(O)C(C)(C)C5CCC43C)C12` (configuration not stated), the activation in experiment [1] was -19.8%. Also, the Potency result in experiment [2] and in experiment [3] was “inactive” in each case.

Consider `CC(C)=CCc1ccc(Oc2c(O)cc(C)cc2CO)c(C(=O)O)c1O`, for which the activation in experiment [1] is 3.82%. Moreover, the Potency entry in experiment [2] and in experiment [3] was “inactive” each time.

`C/C=C(\C)C1C(C)=CC2CCC(OS(=O)(=O)O)C(C)C2C1/C=C/C=C/C(=O)O` (configuration not stated): in experiment [1], the activation is 0.893%. Moreover, the Potency result in experiment [2] and in experiment [3] was “inactive” each time.

For the compound `C=C1[C@@H]2CC[C@@]3(C)[C@H](c4ccoc4)OC(=O)C[C@]13O[C@H]1CC(=O)C(C)(C)[C@H](C(O)C(=O)OC)[C@]12C` (some centres not stated), the activation in experiment [1] was 8.04%. Besides, the Potency result in experiment [2] and in experiment [3] was “inactive” throughout.

In the case of `COc1c2c(c(C)c3c1C(=O)OC3)OC1(C)CC(O)C34OC(OC)(CCC3(C)C1C2)OC4(C)CO` (configuration not stated), the activation in experiment [1] is 13%. Besides, the Potency result in experiment [2] and in experiment [3] was “inactive” in each case.

In the case of `COc1cccc(OC)c1-c1ccc(C[C@H](NC(=O)c2c(Cl)cccc2Cl)C(=O)O)cc1`, the activation in experiment [1] was 1.67%. Besides, the Potency entry in experiment [2] and in experiment [3] was “inactive” each time.

For `C=C1CC[C@H]2[C@@](C)(CCC(O)[C@@]2(C)CO)[C@@H]1/C=C/C(=C\C(=O)O)C(=O)O` (some centres not stated), the activation in experiment [1] was -2.29%. For the same compound, the Potency entry in experiment [2] and in experiment [3] was “inactive” throughout.

On to `C/C(=C\CCC(C)CCO)C(=O)OC[C@H]1O[C@@H](O[C@@H]2OC=C(C(=O)O)[C@H]3CC[C@](C)(O)[C@@H]23)C(O)[C@@H](O)C1O` (some centres not stated), for which the activation in experiment [1] was -20.5%. In addition, the Potency entry in experiment [2] and in experiment [3] was “inactive” throughout.

For `COc1cc(C)c(C(=O)O[C@H]2[C@@H](O)[C@H](n3ccc(=O)[nH]c3=O)O[C@@H]2CO)c(OC)c1`, the activation in experiment [1] is -3.05%. Besides, the Potency entry in experiment [2] and in experiment [3] was “inactive” in each case.

With `Cc1ccc(C(C)C)c(O[C@@H]2O[C@H](CO)[C@@H](O)[C@H](O)[C@H]2O)c1`, in experiment [1], the activation is -1.53%. Further, the Potency entry in experiment [2] and in experiment [3] was “inactive” each time.

As for `Nc1ncnc2c1ncn2[C@H]1O[C@@H](C(=O)N2CCN(CC(=O)Nc3cccc4c3CNC4=O)CC2)[C@H](O)[C@@H]1O`, in experiment [1], the activation is -24.3%. In addition, the Potency result in experiment [2] and in experiment [3] was “inactive” throughout.

With `C[C@@H]1O[C@@H](O[C@H]2[C@H](O)[C@@H](C(=O)O)O[C@@H](O[C@H]3CC[C@@]4(C)C(CC[C@]5(C)C4CC=C4C6CC(C)(C)CC[C@]6(C(=O)O)CC[C@]45C)C3(C)C)[C@@H]2O[C@@H]2OC[C@@H](O)[C@H](O)[C@H]2O)[C@H](O)[C@H](O)[C@H]1O` (some centres not stated), the activation in experiment [1] is 2.68%. In addition, the Potency result in experiment [2] and in experiment [3] was “inactive” in each case.

With `Cc1c(C(=O)NCCCO)cnn1-c1nc(-c2cccc(C(F)(F)F)c2)cs1`, the Potency in experiment [1] was 9.53 µM (active). Besides, the Potency result in experiment [2] and in experiment [3] was “inactive” throughout.

With `C=C1/C(=C/C=C2\CCC[C@]3(C)[C@@H]([C@@H](C)OCCC(O)(CC)CC)CC[C@@H]23)C[C@@H](O)C[C@@H]1O`, the activation in experiment [1] is -5%. For the same compound, the Potency result in experiment [2] and in experiment [3] was “inactive” in each case.

As for `COc1c(C)c(OCC=C(C)C)cc2c1COC2=O`, the activation in experiment [1] was -0.763%. Also, the Potency result in experiment [2] and in experiment [3] was “inactive” throughout.

`OCC1=CC[C@@H]2C=CO[C@@H](O[C@@H]3O[C@H](CO)[C@@H](O)[C@H](O)[C@H]3O)[C@H]12`: the activation in experiment [1] was -9.92%. Besides, the Potency result in experiment [2] and in experiment [3] was “inactive” throughout.

Turning to `CC1(C)CC=C(c2cnc3ccccc3c2)c2cc(C(=O)Nc3ccc(C(=O)O)cc3)ccc21`, the activation in experiment [1] was 3.34%. Further, the Potency entry in experiment [2] and in experiment [3] was “inactive” each time.

On to `CCOC(=O)c1cnn(-c2ccccc2)c1NC(=O)c1cc2nc(-c3ccco3)cc(C(F)(F)Cl)n2n1`, for which, in experiment [1], the activation was 0.955%. The Potency entry in experiment [2] and in experiment [3] was “inactive” each time.

As to `C=C1C2CCC3CC2(CC(O)C2(O)C1CC(OC1OC(CO)C(O)C(O)C1O)C2(C)C)CC3(C)O` (configuration not stated), the activation in experiment [1] is 19.6%. Moreover, the Potency result in experiment [2] and in experiment [3] was “inactive” each time.

As for `CC1(C)CCCC2(C)C(CO)C(CO)=CCC12` (configuration not stated), the activation in experiment [1] was -3.82%. Moreover, the Potency entry in experiment [2] and in experiment [3] was “inactive” each time.

`CC(=O)NC(Cc1ccccc1)C(=O)NC(C(=O)O)C(C)C` (stereo not drawn) (Ac-Phe-Val-OH; configuration not given here): the activation in experiment [1] is 0%. In addition, the Potency result in experiment [2] and in experiment [3] was “inactive” each time.

For `Cc1cc2c(cc1N1C(=O)c3cccc4c(CCCO)ccc(c34)C1=O)n(C)c(=O)n2C`, the activation in experiment [1] was 5%. Moreover, the Potency result in experiment [2] and in experiment [3] was “inactive” in each case.

As for `CC1=CC(=O)[C@]2(O[C@@H]3O[C@@H](C)[C@H](O)[C@@H](O)[C@H]3O)C=CO[C@@H](O[C@@H]3O[C@H](CO)[C@@H](O)[C@H](O)[C@H]3O)[C@H]12`, the activation in experiment [1] was -18.3%. The Potency result in experiment [2] and in experiment [3] was “inactive” each time.

On to `Cc1cc(C(N)=O)ccc1-n1c(CCC(=O)O)ccc1-c1ccc(-n2ccnc2)cc1`, for which the activation in experiment [1] is -2.68%. For the same compound, the Potency result in experiment [2] and in experiment [3] was “inactive” throughout.
